High-throughput results: PubChem BioAssay, National Center for Advancing Translational Sciences (NCATS)
IL-1B inflam inh – inflammasome signaling inhibition, IL-1 beta readout | THP-1 LPS/ATP IL-1B secretion, AlphaLISA, 16 h; stronger effect = lower value | AID 743279 | activity change, % at 57.5 µM | 360,000 compounds, 4.7% hits; in the data active means activity change below about -50%; inconclusive means mostly about -30% to -49%
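THP-1 cells pretreated 1 hr with compounds (up to 57.5 uM final), then stimulated with LPS (250 ng/mL final) plus ATP (1.25 mM final); secreted IL-1B measured by AlphaLISA after 16 hr, decreased signal indicating inhibition.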
TDP1 cell noCPT – qHTS for Inhibitors of human tyrosyl-DNA phosphodiesterase 1 (TDP1): qHTS in cells in absence of CPT. DT40 Tdp1-/- hTDP1 cells, no CPT, ATP luminescence, 48 h. Potency, µM (titrated, usually from 46.2 µM), without a hit: top-dose activity change, negative = growth inhibition, most hits filed as inhibitors. 420,000 compounds, 15% hits; further: potency means the concentration at half of the fitted maximal effect; nearly all actives have a fitted effect of over 55% in size
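Readout: luminescence from CellTiter-Glo after 30 min in the dark at RT. Cells: DT40 Tdp1-/- with stable hTDP1, 400/well. Exposure: compounds alone, ≥48 hr, 37 °C.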
HT1080NT lethal – kills 2HG-producing HT-1080-NT fibrosarcoma cells | HT-1080-NT fibrosarcoma viability, CellTiter-Glo ATP luminescence, 48 h | Potency, µM (highest dose often 46.1 µM), for the others: at the highest dose activity, negative = less viability, actives largely listed as cytotoxic | 360,000 compounds, 1.6% hits | AID 686970;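 further: NT is the 2HG producing partner of a matched IDH1 knockdown line; potency means the concentration at half of the fitted maximal effect; 0% = DMSO-treated cells and -100% = media-only wells without cells; nearly all actives have a fitted effect of over 55% in size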
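Fibrosarcoma NT cells, 750 per well in 5% FBS RPMI, were exposed to compound for 48 hours. Viability: CellTiter-Glo luminescence.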
DT40 TDP1 CPT – DT40-hTDP1 cell growth loss with CPT | chicken DT40 Tdp1-/-;hTDP1 cells + 20 nM CPT, ATP luminescence, 48 h | Potency, µM (doses to about 46.2 µM), for inactives: top-dose activity change, negative = growth inhibition, usual class: inhibitors | 420,000 compounds, 12% hits | AID 686979; further: potency means the concentration at half of the fitted maximal effect; nearly all actives have a fitted effect of over 55% in size
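Chicken DT40 Tdp1-/- cells complemented with human TDP1, 400 cells/well, exposed to compounds plus 20 nM camptothecin for at least 48 h at 37 C; viability read as ATP content by CellTiter-Glo luminescence.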
HT1080 IDH1KD tx – kills HT-1080 cells with IDH1 knockdown; HT-1080 IDH1 knockdown viability, ATP luminescence, 48 h; Potency, µM (top dose mostly 46.1 µM), for the others: top-dose activity, negative = toxicity, hits mostly cytotoxic; 360,000 compounds, 2% hits; AID 686971;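 further: potency means the concentration at half of the fitted maximal effect; 0% = DMSO wells and -100% = cell-free medium wells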
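Assay cells: HT-1080 with IDH1 knockdown, 750 per well, RPMI/5% FBS. Exposure: 48 h at 37 °C following 2 h pre-incubation. Read: CellTiter-Glo luminescence; fitted concentration-response, curve class assigned.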
Numbers without * were called inactive; i = inactive; ? = inconclusive; . = no result given. Most compounds without a hit are left out; they make up all but 19% or so of the library. Unless noted, the call rests on the fitted dose curve; in most records, active means well fitted curve in the direction sought with a large enough effect; inconclusive means small, poorly fitted or top-dose-only effect, or another doubt; inactive means no such curve, though single readings can be large; an effect the other way counts as inactive or inconclusive. Unless noted, on the % scale 0 is the no-effect control and ±100 the full control effect.

SMILES	IL-1B inflam inh	TDP1 cell noCPT	HT1080NT lethal	DT40 TDP1 CPT	HT1080 IDH1KD tx
CCOc1cccc(C(=O)Nc2cccc(-c3nc4ncccc4o3)c2C)c1	-63*	?	-9%	-8%	-5%
CC(=O)NCCNC(=O)C1CCCCN1S(=O)(=O)c1ccccc1 (configuration not stated)	-4	?	12%	18%	3%
COc1cccc(-c2cc(CNC(=O)[C@H]3O[C@@H](n4ccc(=O)[nH]c4=O)[C@H](O)[C@@H]3O)no2)c1	-10	-6%	25%	0%	1%
CCc1ccccc1N1C(=O)N(Cc2cc(=O)n3ccccc3n2)c2ccccc2S1(=O)=O	.	18µM*	.	23µM*	.
Cc1ccnc2c1ccc1ccccc12	-26	9%	1%	-4%	1%
CN(C)CCNc1ccc(CO)c2oc3ccc(O)cc3c(=O)c12	-98*	0.65µM*	?	0.13µM*	21µM*
CCCCn1c(SCc2cccnc2)nc2c1c(=O)n(C)c(=O)n2C	12	16µM*	12%	13µM*	2%
C=CCNS(=O)(=O)c1ccc(N2C(=O)c3ccccc3C2=O)cc1	2	0%	1%	-6%	10%
CCN1CCN(C(=S)Nc2cccc(C(F)(F)F)c2)CC1	25	-17%	-8%	3%	-13%
O=S(=O)(Nc1cccc(-c2ccc(N3CCCC3)nn2)c1)c1ccccc1C(F)(F)F	.	-11%	.	3%	.
O=C(CSc1nc(-c2ccco2)cc(C(F)(F)F)n1)Nc1ccc(C(=O)N2CCOCC2)cc1	-3	?	0%	?	-6%
COc1cc2ncnc(NCc3ccc(Cl)cc3)c2cc1OC	-3	?	1%	?	-1%
CNC(=O)c1ccc(NC(=O)Cc2ccc(S(=O)(=O)N3CCOCC3)s2)cc1	0	-21%	0%	-2%	-4%
Fc1ccccc1NC(=S)NC1CCCC1	12	23µM*	-2%	?	-1%
COc1ccc(C2c3ccc(O)cc3Oc3ncn(CCN4CCOCC4)c(=N)c32)cc1OC (configuration not stated)	?	-12%	11%	-25%	-7%
CC(C(=O)NCc1ccc2c(c1)OCO2)N1c2cccc3cccc(c23)S1(=O)=O (configuration not stated)	-7	-26%	1%	-25%	-11%
COC(=O)c1ccc(NC(=O)c2c(-c3ccccc3)c(-c3ccccc3)nn(C)c2=O)cc1	.	-28%	.	-10%	.
CCc1ccc(NC(=O)CC2C(=O)N(c3cccc(C)c3)C(=O)N2Cc2ccc(F)cc2)cc1 (configuration not stated)	.	-98%	.	?	.
Cc1ccc(S(=O)(=O)N2CCOCC2)cc1NC(=O)C(c1ccc(Cl)cc1)C(C)C (configuration not stated)	-58*	?	1%	?	-2%
COc1ccc(-c2onc(C)c2-c2ccc(C(=O)OC(C)C)o2)c(O)c1	?	16µM*	5%	21µM*	3%
CCn1cc(C(=O)Nc2ccc(OC)c(S(=O)(=O)N3CCCCC3)c2)c(=O)c2ccc(C)nc21	-7	23µM*	-3%	?	-7%
CCOc1ccccc1-c1cc(-c2n[nH]c(=S)n2CC)c2ccccc2n1	9	18µM*	-6%	?	1%
CCCCOc1ccccc1C(=O)NNC(=S)NC(=O)c1ccccc1[N+](=O)[O-]	67	18µM*	?	26µM*	?
COc1cc2nc(N3CCCN(C)CC3)nc(N)c2cc1OC	.	?	-3%	?	-15%
Cc1ccc2c(c1)N(C(=O)CCC(=O)NCc1cccc(Br)c1)CC(C)O2 (configuration not stated)	?	?	-2%	?	-2%
SMILES	IL-1B inflam inh	TDP1 cell noCPT	HT1080NT lethal	DT40 TDP1 CPT	HT1080 IDH1KD tx
CCOC(=O)c1c(Nc2nc(C)c(C(=O)NC)s2)sc(C)c1C	?	?	-15%	-9%	-20%
Cc1ccc(S(=O)(=O)NC(=O)NC2=NC(C)(C)N(c3ccc(Cl)c(Cl)c3)C(N)=N2)cc1	16	1µM*	3.3µM*	0.92µM*	1.6µM*
CCN(CC)S(=O)(=O)c1ccc2nc(NC(=O)c3cccnc3)sc2c1	.	?	.	21µM*	.
COc1ccc(C(C(=O)NC2CCCC2)N(C(=O)c2snc(-c3ccc(F)cc3)c2N)c2cccc(F)c2)cc1 (configuration not stated)	40	7.3µM*	-2%	6.5µM*	0%
CN(N=O)c1ccc(/C=C/c2ccnc3ccccc23)cc1	.	5.6µM*	.	7.9µM*	.
COc1ccc(C(=O)Nc2ccccc2[N+](=O)[O-])cc1S(=O)(=O)N1CCOCC1	-62*	?	-1%	-2%	-8%
CCCCCCCCS(=O)c1sc2nc3c(cc2c1N)CCCC3 (configuration not stated)	16	?	-6%	13µM*	-5%
FC(F)(F)c1cc(Cc2nc3ccccc3n2C(CCc2ccccc2)c2nc3ccccc3[nH]2)cc(C(F)(F)F)c1 (configuration not stated)	5	7.3µM*	21µM*	7.3µM*	?
Cc1ccc(NC(=O)c2ccc3c(c2)NC(=O)c2ccccc2S3)c(Cl)c1	.	3.3µM*	.	3.7µM*	.
COc1ccc(OC)c(CN2CCN(C(=O)c3ccc(C)c(S(=O)(=O)Nc4ccccc4OC)c3)CC2)c1	-2	?	-25%	?	0%
O=C(Cc1cccs1)N[C@@H]1c2ccccc2CC[C@H]1OCc1ccccc1	-7	?	2%	?	1%
Cc1ccc(/C=N/NC(=O)c2c(C)nc3ccc(Br)cn23)cc1	71	0.58µM*	1.3µM*	0.73µM*	0.58µM*
COCCCNC(=O)C[C@@H]1C[C@@]2(C(=O)OC)CC(C)(C)CC=C2N(CCc2ccc(OC)c(OC)c2)C1=O	-6	-3%	10%	-15%	2%
Cc1cc(NC(=O)CSc2nccn2-c2cccc(Cl)c2)no1	6	-29%	0%	-7%	11%
COC(=O)c1ccc(OCC(O)CN2CCN(C(=O)c3ccco3)CC2)c(OC)c1 (configuration not stated)	-14	-12%	13%	4%	-3%
